In PubChem BioAssay AID2174 (The Scripps Research Institute Molecular Screening Center, 2009):
Screen size: about 320,000 compounds; about 500 (0.16%) were called active.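 The calls were made as follows: active = inhibition above the mean of all tested compounds plus 3 SD, set per campaign (cut at about 14% in these data); inactive = the rest.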 The entries come from a sample that favours actives as a whole.

target: Acyl-protein thioesterase 1 (Homo sapiens) (UniProt O75608); experiment: LYPLA1 inhibitors, primary screen, counter-screen for PME1 inhibitor project, biochemical, fluorescence polarization, FP-Rh probe ABPP (AID 2174); details: recombinant LYPLA1, FP-Rh probe fluorescence polarization; at 5.9 µM; active compounds read high;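 also: inhibitors block serine hydrolase probe labeling of LYPLA1 so polarization falls; 0% = enzyme with DMSO and 100% = wells lacking LYPLA1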
Sequence (O75608 whole entry, looked up): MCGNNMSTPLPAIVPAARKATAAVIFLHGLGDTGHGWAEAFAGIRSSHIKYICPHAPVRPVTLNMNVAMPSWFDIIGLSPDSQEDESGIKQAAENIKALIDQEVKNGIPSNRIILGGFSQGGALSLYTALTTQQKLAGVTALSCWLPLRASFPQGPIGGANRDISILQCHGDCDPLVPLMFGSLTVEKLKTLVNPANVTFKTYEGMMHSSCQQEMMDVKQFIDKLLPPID

Structure (SMILES)	inhibition
CCNc1ccc(C(=O)OCC(=O)N2c3ccccc3NC(=O)C2(C)C)cc1[N+](=O)[O-]	2.28% (inactive)
CCc1c(SCCC(=O)O)nc2ccccc2c1C	2.67% (inactive)
CCOc1ccc(N2CC(C(=O)NCCN3C(=O)S/C(=C\c4cccnc4)C3=O)CC2=O)cc1 (stereo not given)	7.93% (inactive)
Cc1c(Br)c([N+](=O)[O-])nn1CC(=O)N1CCN(Cc2ccccc2)CC1	1.03% (inactive)
CCOC(=O)c1cc2cc(-c3c(C(=O)OCC)oc4cc(O)cc(O)c4c3=O)ccc2o1	9.58% (inactive)
COC(=O)c1ccc2ccccc2c1OC1OC(CO)C(O)C(O)C1NC(C)=O (stereo not given)	-2.18% (inactive)
O=C(NCCCc1ccccc1)c1cc(COc2c(F)cccc2F)on1	-0.18% (inactive)
O=C(CC1Nc2ccccc2NC1=O)Nc1ccccc1 (stereo not given)	-11.2% (inactive)
Cc1c(C)c2ccc(OCC(=O)N3CCN(c4cccc(Cl)c4)CC3)cc2oc1=O	6.19% (inactive)
Cc1ccc2c(c1)N(S(=O)(=O)c1cc(-c3cc(C)no3)ccc1C)CCO2	-4.6% (inactive)
CCC(=C/c1sc2ccc3ccccc3c2[n+]1C)/C=C1\Sc2ccc3ccccc3c2N1C	25% (active)
CCN1CCN(CCNC(=O)c2ccc3c(c2)NC(=O)/C(=C\c2ccc(OC)c(OC)c2)S3)CC1	24.7% (active)
CCCCCCNCCn1cnc2c(N)ncnc21	-4.2% (inactive)
COC(=O)c1ccc(CSc2ccc(S(=O)(=O)N3CCCCC3)cn2)cc1	-1.32% (inactive)
COc1ccccc1N1CCN(C(=O)c2ccc(Cl)c(S(=O)(=O)N3CCCC3)c2)CC1	1.54% (inactive)
CN(Cc1ccc(F)cc1Cl)S(=O)(=O)c1cccs1	4.05% (inactive)
CCOC(=O)c1sc2nc(C)nc(Nc3ccc(OC)c(OC)c3)c2c1C	-0.83% (inactive)
CC(C)(CNC(=O)CNC(=O)C1CCCCC1)N1CCOCC1	-3.79% (inactive)
CCCCCOc1ccc(/C=C/C(=O)NCCc2nc3ccccc3[nH]2)cc1OC	-8.82% (inactive)
COc1cccc(NC(=O)N2C3CCCC2CC(NC(C)=O)C3)c1 (stereo not given)	-0.11% (inactive)
COCCCN(C(=O)CSCc1ccc(C)cc1)c1c(N)n(Cc2ccccc2)c(=O)[nH]c1=O	-5.33% (inactive)
COc1ccc(/C=C2\CCCC3C2=NN(C(=O)c2scnc2C)C3c2ccc(OC)cc2)cc1 (stereo not given)	-3.35% (inactive)
CN=C1SC(C(=O)O)CC(=O)N1C (stereo not given)	-2.92% (inactive)

Structure (SMILES)	inhibition
COC(=O)c1ccc(SCc2ccccc2)nc1	-1.56% (inactive)
O=C(Nc1cccc(Cl)c1)c1cncn1-c1ccc(F)cc1	-4.38% (inactive)
CCOc1ccc(S(=O)(=O)N2CCCC(C(=O)N3CCC(C(N)=O)CC3)C2)cc1Cl (stereo not given)	-0.84% (inactive)
Cc1cc(C)c(C#N)c(SCC(=O)NN2CC(=O)N(c3ccccc3F)CC2=O)n1	-0.67% (inactive)
O=C(CN1C(=O)CCC1=O)Nc1ccc(S(=O)(=O)N2CCOCC2)cc1	-5.25% (inactive)
Cc1ccc(N2CCN(C3=NC(=O)/C(=C\c4cccs4)S3)CC2)cc1	29% (active)
COc1cccc(NC(=O)N2CCCC2C(=O)NC2CCCCC2)c1 (stereo not given)	15.1% (active)
CCOc1ccc(C(=O)NCC(=O)N2CCN(c3ccc(C(F)(F)F)cn3)CC2)cc1	2.56% (inactive)
CCn1cc(-c2cc(C(=O)O)on2)c(C)n1	-0.98% (inactive)
CCCCn1c(N)c(N(CC(C)C)C(=O)CN(C)S(=O)(=O)c2ccc(F)cc2)c(=O)[nH]c1=O	-3.12% (inactive)
CCCCN(C(=O)/C=C/c1ccco1)c1c(N)n(CC(C)C)c(=O)[nH]c1=O	-1.43% (inactive)
CCCCn1c(N)c(N(CC(C)C)C(=O)C2CSC3(C)CCC(=O)N23)c(=O)[nH]c1=O (stereo not given)	-1.21% (inactive)
Cc1ccc(C2=NN(C)c3nc4ccccc4n3C2)cc1	-2.83% (inactive)
CCN1C(=NCCc2cccnc2)N[C@@H](c2ccccc2)C(C(=O)OC)=C1C	-0.51% (inactive)
NC(=O)C1(N2CCCCC2)CCN(C2CC(=O)N(Cc3ccc(N4CCCC4=O)cc3)C2=O)CC1 (stereo not given)	2.22% (inactive)
CN(CCOc1ccccc1)C(=O)c1cc(COc2c(F)cccc2F)on1	17.4% (active)
O=c1[nH][nH]c(C(F)(F)F)c1C=NCc1ccccc1Cl	1.78% (inactive)
CC1=C[C@H]2Cc3cc(C)cc(C)c3S(=O)(=O)[C@@H]2C=C1	-3.78% (inactive)
O=C(CSc1nc2ccccc2c(=O)n1-c1ccc(F)cc1)NC1CC1	0.87% (inactive)
COc1cc(OC)cc(-c2c(-c3ccc(F)cc3)c3cc(-c4ccc5cc[nH]c5c4)ccc3n2C)c1	-1.29% (inactive)
COc1cccc(OC)c1C(=O)NC(=S)Nc1ccc(N2CCOCC2)c(Cl)c1	-4.94% (inactive)
Cc1cc(-c2ccccc2)nc(N2CCC(C(=O)NC34CC5CC(CC(C5)C3)C4)CC2)n1	-0.18% (inactive)
CCN(CC(=O)Nc1c(F)cccc1F)C(=O)c1ccc(S(=O)(=O)N2CCCCC2)cc1	0.21% (inactive)

Structure (SMILES)	inhibition
Cc1cc(C)c2c(n1)sc1c(=O)n(-c3ccccc3)c(=O)[nH]c12	-3.16% (inactive)
O=C(c1ccc(Br)o1)N1CCN(CCOc2ccccc2)CC1	2.69% (inactive)
COC(=O)c1cc2c(ccn2C)n1C	-0.69% (inactive)
COc1cccc(-c2nc(CS(=O)CC(=O)NCc3ccc(F)cc3)c(C)o2)c1 (stereo not given)	1.75% (inactive)
CC(C)S(=O)(=O)c1csc(NC(=O)Nc2ccc(Cl)cc2)c1Cl	-33.1% (inactive)
COc1ccc2c(c1)OC(O)(C(F)(F)C(F)F)CC2=O (stereo not given)	0.29% (inactive)
Nc1nc(SCC(=O)NNc2c(Cl)cc(Cl)cc2Cl)n[nH]1	2.34% (inactive)
CC/C(=N\NC(=O)c1c(C)nc2ccccn12)c1ccc(Cl)cc1	-2.24% (inactive)
Cn1c(=O)c2c(nc(N/N=C/c3cccs3)n2Cc2ccc(Br)cc2)n(C)c1=O	4.08% (inactive)
COc1ccc(CCNC(=O)c2ccc3c(c2)NC(=O)C(N2CCOCC2)S3)cc1OC (stereo not given)	-0.92% (inactive)
O=C(CN1CCCCCC1)Nc1ccc(S(=O)(=O)N2CCCCC2)cc1	1.21% (inactive)
O=C(CCNS(=O)(=O)c1ccccc1C(F)(F)F)Nc1ccncc1	-2.82% (inactive)
CN1C(=O)c2ccccc2C(C(=O)NCCCN2CCCC2)C1c1c[nH]c2ccccc12 (stereo not given)	3.18% (inactive)
NS(=O)(=O)c1ccc(NC(=S)NNC(=O)c2cccs2)cc1	0.82% (inactive)
CCOc1ccc(S(=O)(=O)N/N=C(\C)c2ccc(Cl)c(Cl)c2Cl)cc1	0.76% (inactive)
CN(C)c1ccc(N/C=C/C(=O)C(F)(F)F)cc1	-5.36% (inactive)
COc1cccc(C(C(=O)NC2CCCC2)N(C(=O)c2ccco2)c2cccc(C(C)=O)c2)c1OC (stereo not given)	0.23% (inactive)
CCOc1ccc(N(CC(=O)NCCc2ccc(OC)cc2)S(C)(=O)=O)cc1	1.18% (inactive)
COc1cccc(NC(=O)C2CCCN2C(=O)OCc2ccccc2)c1 (stereo not given)	1.14% (inactive)
COc1ccc(S(=O)(=O)N(CCCN2CCCC2=O)Cc2cc3c(C)ccc(C)c3[nH]c2=O)cc1	-0.26% (inactive)
Cc1cccc(-n2c(SCC(N)=O)nc3c(c2=O)C2(CCCCC2)Cc2ccccc2-3)c1	-3.86% (inactive)
CC1CCCCC1NC(=O)NC(=O)COC(=O)C1=NN(c2ccccc2)C(=O)CC1 (stereo not given)	-3.28% (inactive)
O=C(N/N=C/c1ccsc1)c1cc(O)cc(O)c1	3.13% (inactive)

Structure (SMILES)	inhibition
Cc1ccc(OCC(=O)Oc2ccccc2[N+](=O)[O-])cc1	1.05% (inactive)
CC(=O)N1CCN(C(=O)c2cc(-c3ccc(Cl)s3)nc3ccccc23)CC1	-4.07% (inactive)
CCOCCCNC(=O)c1cn(CC(C)C)c(=O)c2c1c1ccccc1n2C	0.47% (inactive)
COc1ccccc1C(=O)NC(CCSC)C(=O)N1CCN(C/C=C/c2ccccc2)CC1 (stereo not given)	18.2% (active)
Cc1ccc(S(=O)(=O)N2CCC(C(=O)N[C@@H](C)C(=O)NCCc3ccccc3)CC2)cc1	2.54% (inactive)
Cc1nc(C(=O)N2CCCC(C(=O)c3ccc(Cl)cc3)C2)cs1 (stereo not given)	-0.29% (inactive)
CC(=O)Nc1ccc(C(=O)N(C2=NC(C)CS2)c2ccc(Cl)cc2)cc1 (stereo not given)	-16.3% (inactive)
CC(C)(C)NC(=O)COc1ccc(CNc2ccc3[nH]c(=O)[nH]c3c2)cc1	-1.08% (inactive)
O=C(O)CSc1nccn1-c1cccc(Cl)c1	-1.21% (inactive)
CCCCn1c(N)c(N(CCC(C)C)C(=O)CC2OC(=O)c3ccccc32)c(=O)[nH]c1=O (stereo not given)	16.4% (active)
O=C1CN(C(=O)COc2c(Cl)cccc2Cl)c2ccccc2N1	-0.08% (inactive)
COc1ccc(/C=C/c2noc(-c3ccccc3OC(C)=O)n2)cc1	-1.21% (inactive)
O=C(O)CCS(=O)(=O)c1ccc(-c2ccccc2)cc1	-0.07% (inactive)
COc1ccc2c(c1)[C@H]1[C@H](CO2)[C@H](c2ccccc2)[C@]2(C)C(=O)Nc3cc(F)c(F)cc3C(=O)N12	-14.6% (inactive)
Cc1ccc(CNC(=O)CCNS(=O)(=O)c2ccc(Br)s2)cc1	0.04% (inactive)
O=C(NCc1ccccc1)[C@H]1C[C@@H]1[C@H](NP(=O)(c1ccccc1)c1ccccc1)c1ccccc1	-4.27% (inactive)
O=C(CN1CCN(c2cccc(Cl)c2)CC1)Nc1ccc(S(=O)(=O)N2CCOCC2)cc1	18.1% (active)
O=c1[nH]c2cccnc2n1-c1ccc([N+](=O)[O-])cc1	-1.44% (inactive)
CCOC(=O)/C(=N\Nc1ccccc1Cl)N(C)C1CCS(=O)(=O)C1 (stereo not given)	6.62% (inactive)
COc1ccccc1C(=O)NC(CCSC)C(=O)NNC(=O)c1ccccc1C (stereo not given)	2.08% (inactive)
CCn1c(SCC(=O)NC2CC2)nnc1-c1ccccn1	-1.31% (inactive)
